This is an account of results in PubChem BioAssay (NCATS).

Unmarked numbers belong to inactive results. Records with an inconclusive call do not appear. Active and inactive are the calls of the source. Unless noted, the call rests on the fitted dose curve; in most records, active means well fitted curve in either direction with a large enough effect (not every such curve was filed as active); inconclusive means small, poorly fitted or top-dose-only effect, or another doubt; inactive means flat fitted curve, though single readings scatter. Where only a bound is given, the exact number is not on record here.

In test [1] the target is Lysosomal acid glucosylceramidase (Homo sapiens) (UniProt P04062). The test can be described thus: Glucocerebrosidase-p2 (AID 348; in the data active means potency below about 10 µM; further: potency means the concentration at half of the fitted maximal effect). As to conditions: purified GBA, blue fluorogenic substrate, 40 min. The essentials:
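Compounds titrated from 0.6 nM upwards against 0.2 nM enzyme in pH 5.9 citric acid/KH2PO4, taurocholate, tween-20; blue fluorogenic substrate 80 uM, 40 min room temperature, stopped and read Ex 365/Em 440 for AC50.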

Test [2] is described as follows: AP1 Signaling Pathway (AID 357). Further: on the % scale 0 is the no-effect control and ±100 the full control effect. Conditions: ME-180 AP-1-bla reporter, EGF-induced, beta-lactamase ratio, 5 h; at 7.69 µM (top of the series) unless noted. The essentials:
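ME-180 cells with beta-lactamase reporter under AP-1 response element, stimulated with EC50 EGF; compounds tested in titration series, 5 h at 37 °C. CCF4 substrate added 2.5 h at room temperature; 460/530 nm emission ratio gave %activity and AC50.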

Test [3] deals with Cytochrome P450 1A2 (Homo sapiens) (UniProt P05177). The test can be described thus: p450-cyp1a2 (AID 410; calls by dose curve; further: potency means the concentration at half of the fitted maximal effect;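 on activity change, negative = inhibition: -100% = full effect of reference inhibitor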). As to conditions: recombinant CYP1A2, luciferin-ME demethylation, luminescence; series mostly up to 57 µM. The essentials: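 20nM CYP1A2 with 100uM Luciferin-ME (at Km) in 100mM KPO4; compound preincubated 10 min, NADPH regeneration added, 60 min at room temperature. Luciferin quantified by luminescence after detection reagent; normalized to 57 uM furafylline.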

A short description of test [4]: Stat Signaling Pathway (AID 446).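 Further: ME-180 cervical cancer cells given 40 pM IL-6 alongside compound; SIE-controlled beta-lactamase reporter measured as 460/530 nm FRET emission ratio; on the % scale 0 is the no-effect control and ±100 the full control effect.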 As to conditions: ME-180 SIE beta-lactamase reporter, IL-6 stimulated, 5 h; at 7.69 µM (top of the series) unless noted. The essentials: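 Reporter line: ME-180 cervical carcinoma, SIE-beta-lactamase. Treatment: compound with 40 pM IL-6, 5 hrs, 37 C, in low-serum OPTI-MEM with 10 mM HEPES pH 7.3. Detection: 460/530 nm fluorescence.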

The target of test [5] is Glucocorticoid receptor (Homo sapiens) (UniProt P04150). The test can be described thus: GR-GFP Redistribution (AID 450;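 active means compounds whose dose series gives a full or clear partial fitted curve of increased nuclear translocation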; further: potency means the concentration at half of the fitted maximal effect). As to conditions: U2OS GR-GFP nuclear translocation, laser cytometry, 2 h.
Test [6] has the same target. The test can be described thus: GR-EFC Redistribution (AID 451; calls by dose curve; further: potency means the concentration at half of the fitted maximal effect). As to conditions: CHO-K1 GR-EFC translocation, beta-gal luminescence, 2 h. An outline of the steps:
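CHO-K1 cells stably expressing nuclear-localized β-gal enzyme acceptor and GR fused C-terminally to the enzyme donor fragment; ligand-driven nuclear translocation restores β-gal by complementation. Compounds titrated up to 46 uM final, 2 h at 37 °C; luminescence read.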

Test [7] deals with Mitogen-activated protein kinase 10 (Mus musculus) (UniProt Q61831). The experiment in a line: JNK3 AlphaScreen Assay (AID 530).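 Further: kinase came from lysate of stimulated human HepG2 cells; signal reports phosphorylation of biotinylated GST-cJun 1-79 at Ser73 with 10 µM ATP; on the % scale 0 is the no-effect control and ±100 the full control effect.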 As to conditions: JNK3 lysate, c-Jun phosphorylation; series mostly up to 57.1 µM. The essentials: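 Inhibitors reduce antibody binding to phosphorylated biotin-cJun, lowering AlphaScreen luminescence. Lysates from HepG2 cells pre-activated by IL-1beta plus TNF-alpha supplied JNK3; compounds were titrated.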
(In general: In Alpha technology, singlet oxygen from a donor bead excites a nearby acceptor bead.)

The target in test [8] is 3',5'-cyclic-AMP phosphodiesterase 4B (Homo sapiens) (UniProt Q07343). The test can be described thus: qHTS Assay for Inhibitors of PDE-IV (AID 607; active means well fitted activation curve with a large enough effect in the main read-out, with a control signal flat, not every such curve was filed as active; further: % of control where 0% means no effect). As to conditions: HEK293 ACTOne CNG channel cells, membrane potential fluorescence; series mostly up to 22.9 µM. The essentials:
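Cell-based read-out of cAMP via a modified cyclic nucleotide-gated channel and membrane potential dye (535/590 nm) in HEK293 cells expressing PDE4 endogenously. Compounds tested up to 22.9 uM final; 100 uM RO 20-1724 reference.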

Test [9] deals with Cytochrome P450 3A4 (Homo sapiens) (UniProt P08684). The test can be described thus: qHTS Assay for Activators of Cytochrome P450 3A4 (AID 885; active means well fitted curve in the direction sought with a large enough effect; an effect the other way counts as inactive or inconclusive; further: nearly all actives have a fitted effect of over 65% in size). As to conditions: recombinant CYP3A4, Luciferin-PPXE luminescence, 60 min; series mostly up to 57.1 µM. The essentials: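 Signal was normalized against complete inhibition by 57 uM ketoconazole. The reaction used 20nM CYP3A4 with 25uM Luciferin-PPXE, 10-min compound preincubation and a 60-min NADPH-supported step at RT.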
(qHTS replaces the single test concentration by a dilution series.)

Test [10] is described as follows: Confirmation and Secondary Assay for Modulators of Hemoglobin Beta Chain Splicing at IVS2 654 locus (AID 910; active means well fitted curve in the direction sought with a large enough effect; an effect the other way counts as inactive or inconclusive;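 further: per-well total GFP intensity by laser scanning cytometry after 2-day treatment; % of control where 0% means no effect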). Conditions: HeLa EGFP-654 splicing reporter, GFP fluorescence, 48 h; series mostly up to 38.3 µM. The essentials:
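HeLa cells stably carrying EGFP interrupted by mutant beta-globin IVS2-654 intron (CMV-driven) were treated with compound for 2 days at 37C; corrected splicing was scored as total peak GFP intensity per well (488 nm excitation, 500-520 nm emission).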

Test [11] is described as follows: Confirmation and Secondary Assay for Modulators of Hemoglobin Beta Chain Splicing at IVS2 705 locus (AID 930; active means well fitted curve in the direction sought with a large enough effect; an effect the other way counts as inactive or inconclusive;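 further: HeLa cells stably expressing the EGFP-705 splicing reporter; % of control where 0% means no effect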). Conditions: HeLa EGFP-705 splicing reporter, GFP fluorescence, 48 h; series mostly up to 38.3 µM. The essentials: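 Assay measures total GFP intensity per well in HeLa EGFP-705 cells after 2 days with compound; mis-splicing normally truncates EGFP, so fluorescence indicates corrected splicing.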

Test [12] deals with Ubiquitin carboxyl-terminal hydrolase 1 (Homo sapiens) (UniProt O94782). The test can be described thus: Inhibitors of USP1/UAF1: Pilot qHTS (AID 504865; active means well fitted curve in the direction sought with a large enough effect; an effect the other way counts as inactive or inconclusive;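 further: rhodamine fluorescence freed from ubiquitin-rhodamine substrate followed over time; top concentration of the series differs between compounds; on the % scale 0 is the no-effect control and ±100 the full control effect; nearly all actives have a fitted effect of over 35% in size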). Conditions: purified USP1/UAF1, Ub-rhodamine cleavage fluorescence; series mostly up to 54.9 µM. The essentials: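 Deubiquitinase activity followed as kinetic rhodamine fluorescence release from 150 nM Ub-Rho. 1 nM USP1/UAF1 with compound, after 15 min room-temperature preincubation, in HEPES pH 7.8 buffer containing TCEP, EDTA, BSA and Tween-20.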

A short description of test [13]: Primary qHTS for small molecule stabilizers of the endoplasmic reticulum resident proteome: Secreted ER Calcium Modulated Protein (SERCaMP) assay (AID 1508630; active means well fitted curve in the direction sought with a large enough effect; an effect the other way counts as inactive or inconclusive; further: on the % scale 0 is the no-effect control and ±100 the full control effect). As to conditions: SH-SY5Y GLuc-SERCaMP (Gaussia luciferase released on ER calcium loss) secretion, thapsigargin, luminescence; series mostly up to 38.4 µM. An outline of the steps:
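GLuc-SERCaMP-expressing SH-SY5Y cells, pretreated 16 h with compound, are challenged with thapsigargin to empty ER calcium stores; after 4 h, coelenterazine is added directly to the medium and luminescence is imaged.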

A short description of test [14]: NFAT Signaling Pathway (AID 444). Conditions: Jurkat NFAT-bla M1, carbachol, beta-lactamase ratio, 5 h; at 7.69 µM (top of the series) unless noted. An outline of the steps:
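Jurkat cells carrying an NFAT-driven β-lactamase reporter and co-transfected muscarinic M1 receptor were treated with compound plus carbachol (1 uM final, an EC50 level) for 5 h at 37 °C. CCF4 loading followed for 1 h at RT; 460/530 nm ratio gave %activity.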

In test [15] the target is Cytochrome P450 3A4 (Homo sapiens) (UniProt P08684). The test can be described thus: qHTS Assay for Inhibitors and Substrates of Cytochrome P450 3A4 (AID 884; active means well fitted curve in the direction sought with a large enough effect; an effect the other way counts as inactive or inconclusive; further: potency means the concentration at half of the fitted maximal effect; nearly all actives have a fitted effect of over 50% in size). Conditions: recombinant CYP3A4, Luciferin-PPXE luminescence; series mostly up to 57.1 µM. The essentials:
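20 nM human CYP3A4 with 25 uM Luciferin-PPXE (at KM) in 200 mM KPO4, preincubated 10 min with compound; NADPH regeneration started a 60 min RT reaction. Luciferin detected by luminescence, normalized to 57 uM ketoconazole as full inhibition.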

In test [16] the target is Cytochrome P450 2D6 (Homo sapiens) (UniProt P10635). The test can be described thus: qHTS Assay for Inhibitors and Substrates of Cytochrome P450 2D6 (AID 891; active means well fitted curve in the direction sought with a large enough effect; an effect the other way counts as inactive or inconclusive; further: potency means the concentration at half of the fitted maximal effect; nearly all actives have a fitted effect of over 60% in size). Conditions: recombinant CYP2D6, luciferin-ME EGE luminescence; series mostly up to 57.1 µM. The essentials:
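Human CYP2D6 (5 nM) with 30 uM Luciferin-ME EGE (at Km) in 100 mM KPO4, compound preincubated 10 min, then NADPH regeneration system for 60 min at room temperature. Luciferin read by luminescence; normalized to 1.43 uM quinidine.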

Test [17] is described as follows: qHTS Assay for Identification of Small Molecule Agonists for Hypoxia Response Element Signaling Pathway (AID 914; active means well fitted activation curve with a large enough effect in the signal ratio, with a control signal flat, not every such curve was filed as active; the % refers to the signal ratio; further: % of control where 0% means no effect). Conditions: ME-180 (cervical carcinoma) HRE-bla reporter, beta-lactamase ratio, CoCl2, 17 h; activation: active compounds read high. An outline of the steps: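 Compounds in a titration series were added to ME-180 reporter cells alongside an EC50 level of CoCl2. After 17 hours, beta-lactamase activity was read as the 460nm/530nm emission ratio of CCF4, giving AC50 values.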

Chain of Glucocorticoid receptor (Homo sapiens) (P04150 whole entry, looked up): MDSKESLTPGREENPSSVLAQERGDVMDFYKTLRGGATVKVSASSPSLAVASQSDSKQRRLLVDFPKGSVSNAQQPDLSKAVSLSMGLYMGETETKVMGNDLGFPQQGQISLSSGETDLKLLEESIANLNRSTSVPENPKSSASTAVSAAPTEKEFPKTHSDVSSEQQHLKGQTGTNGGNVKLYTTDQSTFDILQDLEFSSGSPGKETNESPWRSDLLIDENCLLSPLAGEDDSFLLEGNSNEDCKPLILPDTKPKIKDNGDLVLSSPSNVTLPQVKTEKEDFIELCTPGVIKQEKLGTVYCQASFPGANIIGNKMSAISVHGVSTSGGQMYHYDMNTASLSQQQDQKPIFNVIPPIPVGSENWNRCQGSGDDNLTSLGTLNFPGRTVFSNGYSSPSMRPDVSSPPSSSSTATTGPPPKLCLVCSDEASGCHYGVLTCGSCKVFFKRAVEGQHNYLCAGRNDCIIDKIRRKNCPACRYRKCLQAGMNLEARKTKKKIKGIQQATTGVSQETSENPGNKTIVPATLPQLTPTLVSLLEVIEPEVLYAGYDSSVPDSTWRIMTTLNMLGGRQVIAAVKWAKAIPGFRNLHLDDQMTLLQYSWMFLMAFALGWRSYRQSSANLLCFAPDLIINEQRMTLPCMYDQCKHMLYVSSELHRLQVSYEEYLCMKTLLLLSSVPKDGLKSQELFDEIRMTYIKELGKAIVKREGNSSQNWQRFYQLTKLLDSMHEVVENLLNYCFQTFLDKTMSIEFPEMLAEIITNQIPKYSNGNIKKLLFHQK
Chain of Cytochrome P450 3A4 (Homo sapiens) (P08684 whole entry, looked up): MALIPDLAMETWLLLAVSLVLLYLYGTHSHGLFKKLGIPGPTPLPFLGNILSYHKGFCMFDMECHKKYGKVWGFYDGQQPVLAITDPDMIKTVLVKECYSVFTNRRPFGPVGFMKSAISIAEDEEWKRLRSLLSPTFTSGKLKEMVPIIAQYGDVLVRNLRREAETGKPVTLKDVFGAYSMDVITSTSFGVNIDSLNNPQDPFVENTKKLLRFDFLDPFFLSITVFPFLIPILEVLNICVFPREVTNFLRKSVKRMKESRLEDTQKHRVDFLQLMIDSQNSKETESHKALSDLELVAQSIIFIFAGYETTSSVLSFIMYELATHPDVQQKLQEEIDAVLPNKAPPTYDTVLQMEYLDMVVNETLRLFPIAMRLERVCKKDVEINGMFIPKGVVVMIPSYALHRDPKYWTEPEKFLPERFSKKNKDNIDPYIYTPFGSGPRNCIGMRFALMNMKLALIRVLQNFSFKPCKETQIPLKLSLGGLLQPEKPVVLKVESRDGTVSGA
Chain of 3',5'-cyclic-AMP phosphodiesterase 4B (Homo sapiens) (Q07343 whole entry, looked up): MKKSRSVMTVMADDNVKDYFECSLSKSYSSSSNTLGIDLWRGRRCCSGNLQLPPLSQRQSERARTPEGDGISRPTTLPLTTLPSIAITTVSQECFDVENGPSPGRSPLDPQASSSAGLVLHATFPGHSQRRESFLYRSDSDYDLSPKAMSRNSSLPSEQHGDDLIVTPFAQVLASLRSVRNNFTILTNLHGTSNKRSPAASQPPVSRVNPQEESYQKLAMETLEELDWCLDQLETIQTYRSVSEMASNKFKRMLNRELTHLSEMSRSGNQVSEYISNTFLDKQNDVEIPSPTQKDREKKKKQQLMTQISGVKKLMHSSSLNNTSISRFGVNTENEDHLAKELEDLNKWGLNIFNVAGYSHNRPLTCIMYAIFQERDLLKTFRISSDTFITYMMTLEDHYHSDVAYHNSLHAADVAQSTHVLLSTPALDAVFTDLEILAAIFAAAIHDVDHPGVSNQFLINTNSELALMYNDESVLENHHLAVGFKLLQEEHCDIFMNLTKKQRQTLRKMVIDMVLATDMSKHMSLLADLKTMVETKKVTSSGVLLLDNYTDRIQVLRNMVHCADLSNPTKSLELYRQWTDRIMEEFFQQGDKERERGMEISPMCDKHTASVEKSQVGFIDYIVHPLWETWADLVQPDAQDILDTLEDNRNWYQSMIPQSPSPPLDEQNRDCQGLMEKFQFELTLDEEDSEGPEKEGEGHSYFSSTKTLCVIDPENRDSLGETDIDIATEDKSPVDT
Chain of Lysosomal acid glucosylceramidase (Homo sapiens) (P04062 whole entry, looked up): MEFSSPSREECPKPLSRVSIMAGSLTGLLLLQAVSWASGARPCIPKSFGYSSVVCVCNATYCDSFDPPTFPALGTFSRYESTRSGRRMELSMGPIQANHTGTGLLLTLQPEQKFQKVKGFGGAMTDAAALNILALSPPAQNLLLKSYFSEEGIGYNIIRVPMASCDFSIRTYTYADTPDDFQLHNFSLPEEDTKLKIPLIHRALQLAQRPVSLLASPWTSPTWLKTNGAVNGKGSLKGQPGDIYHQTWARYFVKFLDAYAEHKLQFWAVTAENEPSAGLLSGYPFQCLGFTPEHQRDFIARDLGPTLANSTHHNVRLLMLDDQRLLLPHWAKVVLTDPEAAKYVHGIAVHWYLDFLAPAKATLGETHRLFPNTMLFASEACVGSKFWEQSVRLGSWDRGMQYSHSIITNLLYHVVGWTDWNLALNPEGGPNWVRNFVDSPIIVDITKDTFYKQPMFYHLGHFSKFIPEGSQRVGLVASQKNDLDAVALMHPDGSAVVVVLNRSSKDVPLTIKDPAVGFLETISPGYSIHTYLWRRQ
Chain of Cytochrome P450 1A2 (Homo sapiens) (P05177 whole entry, looked up): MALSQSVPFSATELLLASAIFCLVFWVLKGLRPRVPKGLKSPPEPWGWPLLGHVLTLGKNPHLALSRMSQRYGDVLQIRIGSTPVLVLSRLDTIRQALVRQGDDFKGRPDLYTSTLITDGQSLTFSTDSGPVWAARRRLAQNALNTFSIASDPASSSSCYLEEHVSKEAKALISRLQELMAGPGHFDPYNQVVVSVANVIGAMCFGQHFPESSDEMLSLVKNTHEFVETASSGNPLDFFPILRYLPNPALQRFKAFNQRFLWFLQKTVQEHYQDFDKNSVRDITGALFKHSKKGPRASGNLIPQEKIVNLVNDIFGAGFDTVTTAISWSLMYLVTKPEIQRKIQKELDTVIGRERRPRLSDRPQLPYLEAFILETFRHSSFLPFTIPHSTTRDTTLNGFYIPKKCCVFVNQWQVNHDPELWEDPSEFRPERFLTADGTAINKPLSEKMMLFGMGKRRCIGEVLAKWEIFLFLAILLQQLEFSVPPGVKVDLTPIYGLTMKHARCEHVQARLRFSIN
Chain of Ubiquitin carboxyl-terminal hydrolase 1 (Homo sapiens) (O94782 whole entry, looked up): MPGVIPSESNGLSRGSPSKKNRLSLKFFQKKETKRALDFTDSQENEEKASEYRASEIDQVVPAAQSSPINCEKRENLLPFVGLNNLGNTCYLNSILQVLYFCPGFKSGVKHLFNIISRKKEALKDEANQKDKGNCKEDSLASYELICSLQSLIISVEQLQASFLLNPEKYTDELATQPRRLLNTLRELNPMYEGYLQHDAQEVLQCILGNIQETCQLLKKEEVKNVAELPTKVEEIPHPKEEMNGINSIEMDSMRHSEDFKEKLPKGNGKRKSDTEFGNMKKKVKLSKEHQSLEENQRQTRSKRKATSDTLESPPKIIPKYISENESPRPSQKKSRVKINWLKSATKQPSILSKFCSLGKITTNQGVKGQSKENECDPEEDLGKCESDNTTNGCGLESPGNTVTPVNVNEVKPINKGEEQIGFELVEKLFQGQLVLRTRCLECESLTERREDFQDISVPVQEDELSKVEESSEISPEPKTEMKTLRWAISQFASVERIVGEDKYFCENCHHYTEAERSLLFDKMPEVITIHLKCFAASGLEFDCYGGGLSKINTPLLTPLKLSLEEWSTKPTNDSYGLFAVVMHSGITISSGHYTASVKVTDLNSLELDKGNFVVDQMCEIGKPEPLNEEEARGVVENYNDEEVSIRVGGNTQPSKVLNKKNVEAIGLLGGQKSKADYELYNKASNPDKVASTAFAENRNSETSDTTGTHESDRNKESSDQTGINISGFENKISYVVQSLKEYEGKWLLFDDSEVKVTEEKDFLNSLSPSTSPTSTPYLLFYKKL
Chain of Cytochrome P450 2D6 (Homo sapiens) (P10635 whole entry, looked up): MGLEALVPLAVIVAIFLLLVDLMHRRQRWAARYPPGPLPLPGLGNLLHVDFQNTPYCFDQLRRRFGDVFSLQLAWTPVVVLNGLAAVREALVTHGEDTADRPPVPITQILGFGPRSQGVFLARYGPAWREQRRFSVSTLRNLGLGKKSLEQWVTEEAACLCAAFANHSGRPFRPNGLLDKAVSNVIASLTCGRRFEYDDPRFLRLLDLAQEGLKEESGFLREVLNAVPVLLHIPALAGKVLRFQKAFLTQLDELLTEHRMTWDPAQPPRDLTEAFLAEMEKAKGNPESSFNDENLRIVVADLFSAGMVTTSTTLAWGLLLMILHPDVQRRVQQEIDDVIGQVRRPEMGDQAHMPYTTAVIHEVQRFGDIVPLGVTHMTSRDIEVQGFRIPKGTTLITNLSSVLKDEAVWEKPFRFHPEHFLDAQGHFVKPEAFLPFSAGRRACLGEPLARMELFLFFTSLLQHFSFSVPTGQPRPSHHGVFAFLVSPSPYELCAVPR

Take `Cc1cnc(CNc2nc(-c3ccc(C(=O)N(C)C)cc3)nc3ccccc23)cn1`: the Potency in [1] was more than 11.4 µM; in test [3] it was 25.1 µM (active); in test [5], more than 46 µM; in test [6] it was more than 46 µM. Also, the activity change, negative = inhibition in [2] was -29.1%. The activity, negative = inhibition in test [4] was -7.91%. Also, the Potency entry in [7], in test [8], in test [9], in [10] and in test [12] was “inactive” each time. Moreover, the molecule was classed as inactive in test [11] and in test [13].

Consider `N#Cc1cccc(NC(=O)N2CC[C@@]3(CCCN(S(=O)(=O)c4ccccc4)C3)C2)c1`, for which the figures for the Potency in test [1], in test [3] and in [15] were more than 11.4 µM, 25.1 µM (active) and 3.16 µM (active), respectively. The results for the activity change, negative = inhibition in test [2] and in [14] were -14% and 3.6%, respectively. The activity, negative = inhibition in test [4] was -7.29%. Also, the Potency entry in test [7], in test [8] and in test [9] was “inactive” each time. For the same molecule, in test [13], the outcome was inactive.

Turning to `O=S(=O)(c1ccccc1)N1CCC2(CC1)CN(Cc1ccccc1)C2`, the Potency in test [1] is more than 11.4 µM; in test [6], more than 46 µM; in test [16], 0.158 µM (active). Further, the activity change, negative = inhibition in test [2] is 7.31%. Further, the Potency result in [3], in test [7] and in test [8] was “inactive” in each case. Besides, the activity, negative = inhibition in test [4] is 2.83%. Further, the activation in [17] is 8.23%. Also, the result in test [13] was inactive.

Consider `COCCn1c(=O)c(C)nc2cnc(OCc3ccccc3)nc21`, for which the Potency in test [1] was more than 11.4 µM; in test [5] it was more than 9.22 µM; in test [6], more than 46 µM. For the same molecule, the results for the activity change, negative = inhibition in test [2] and in [14] were -16.6% and -3.44%, respectively. Also, the activity, negative = inhibition in test [4] is -9.48%. The Potency entry in test [7] and in [8] was “inactive” in each case. Also, the outcome in test [13] was inactive.

As for `COc1ncc2nc(CCc3ccccc3)c(=O)n(Cc3cccs3)c2n1`, the Potency is more than 11.4 µM in [1], more than 9.22 µM in test [5] and more than 46 µM in test [6]. Also, the figures for the activity change, negative = inhibition in test [2] and in test [14] were -2.76% and -5.02%, respectively. Moreover, the activity, negative = inhibition in test [4] is -3.9%. The Potency result in test [7] is “inactive”. Moreover, the outcome in test [13] was inactive.

Regarding `COCCn1c(=O)c(-c2ccc(F)cc2)nc2cnc(Oc3cccc(Cl)c3)nc21`, the Potency in [1] was more than 11.4 µM; in test [5], more than 9.22 µM; in test [6], more than 46 µM. The activity change, negative = inhibition in test [2] is 1.58%; in test [14], -15.6%. Also, in test [4], the activity, negative = inhibition is -8.51%. The Potency entry in test [7] and in [8] was “inactive” each time. In [13], the result was inactive.

In the case of `O=c1c(-c2ccc(F)c(F)c2)nc2cncnc2n1Cc1ccccc1`, the Potency in test [1] is more than 11.4 µM; in test [5] it was more than 9.22 µM; in test [6], more than 46 µM. The activity change, negative = inhibition in test [2] was -0.964%; in [14] it was -10.8%. Moreover, in test [4], the activity, negative = inhibition is 3.53%. In addition, the Potency entry in test [7] is “inactive”. Further, in test [13], the outcome was inactive.
